# HCV inh: qHTS Assay for Inhibitors of Hepatitis C Virus (HCV). Potency, µM (highest dose often 41.8 µM), inactives show at the highest dose activity change, negative = inhibition, most hits filed as inhibitors. 340,000 tested, 3.4% active. Huh7.5.1 HCVcc-Cre infection, luciferase reporter, 44 h
#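 Cells (1,000/well) were plated 4 h before compound, then infected with HCVcc-Cre virus (~0.5 moi). After 44 h further culture, infection was read as luciferase luminescence following a 15 min substrate incubation at room temperature.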
# AmpC inh no detg: qHTS Inhibitors of AmpC Beta-Lactamase (assay without detergent); 330,000 tested, 0.52% active; AID 485341, 2010; P00811; AmpC nitrocefin hydrolysis, absorbance 480 nm, 0.0001% Triton; Potency, µM (top dose mostly 57.1 µM), inactives show top-dose activity change, negative = inhibition, most hits filed as inhibitors;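 further: plate controls were no compound for no effect and no enzyme for full effect; nearly all actives have a fitted effect of over 20% in size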
# Target sequence (P00811 whole entry, looked up): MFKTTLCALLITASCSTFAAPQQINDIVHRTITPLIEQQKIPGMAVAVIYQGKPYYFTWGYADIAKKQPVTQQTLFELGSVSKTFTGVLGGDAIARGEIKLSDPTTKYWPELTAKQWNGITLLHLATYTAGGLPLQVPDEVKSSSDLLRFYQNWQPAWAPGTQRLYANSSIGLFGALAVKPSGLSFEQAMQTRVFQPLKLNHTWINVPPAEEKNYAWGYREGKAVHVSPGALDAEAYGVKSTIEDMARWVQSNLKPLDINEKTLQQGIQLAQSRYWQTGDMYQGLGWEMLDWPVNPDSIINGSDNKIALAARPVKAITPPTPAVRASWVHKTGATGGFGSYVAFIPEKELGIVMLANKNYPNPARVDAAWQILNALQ
#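 AmpC (5.3 nM in the dispensed reagent) in 20 mM phosphate pH 7.0 with 0.01% (detergent screen) or 0.0001% Triton X-100 was preincubated with compounds for 15 min at room temperature. Nitrocefin was then added from an 800 uM solution, and hydrolysis was followed at 480 nm.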
# AMA1 RON2 block: qHTS for Inhibitors of AMA1-RON; Towards Development of Antimalarial Drug Lead: Primary Screen; Plasmodium falciparum AMA1 (3D7) - RON2 peptide interaction; AlphaScreen AMA1-biotinylated RON2 peptide binding; Potency, µM (top dose mostly 58.2 µM), without a hit: at the highest dose activity change, negative = inhibition, actives largely listed as inhibitors; 360,000 tested, 0.2% active;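 further: 0% = vehicle wells and -100% = peptide control; nearly all actives have a fitted effect of over 45% in size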
#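 AMA1 (3D7) with his tag at 25 nM final met compounds first, then biotinylated RON2 peptide at 25 nM; detection used donor plus acceptor beads, 10 µg/mL apiece, read by AlphaScreen after 30 min at room temperature.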
# Pf growth 48h: Primary qHTS for delayed death inhibitors of the malarial parasite plastid, 48 hour incubation | P. falciparum luciferase growth in erythrocytes, 48 h | Potency, µM (top dose mostly 28.7 µM), for inactives: at the highest dose activity change, negative = inhibition, usual class: inhibitors | 310,000 tested, 5.9% active
#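 A one-generation exposure of luciferase-tagged malaria parasites in RPMI 1640/Albumax erythrocyte culture, 37 C and 5% CO2. Inhibition is inferred from decreased luminescence after adding detection reagent.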
# AmpC inh detg: qHTS Inhibitors of AmpC Beta-Lactamase (assay with detergent). P00811. AmpC hydrolysis of nitrocefin, absorbance 480 nm, 0.01% Triton. Potency, µM (titrated, usually from 114 µM), inactives show at the top dose activity change, negative = inhibition, most hits filed as inhibitors. 370,000 tested, 0.041% active. AID 485294, 2010;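 further: 0% = no-compound wells and -100% = no-enzyme wells; nearly all actives have a fitted effect of over 25% in size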
#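 20 mM phosphate pH 7.0 + 0.01% (detergent screen) or 0.0001% Triton X-100; 5.3 nM AmpC reagent; cpd preinc 15 min RT; nitrocefin (800 uM stock) to start; A480 q20 s × 4 min; Activity was normalised to no-enzyme and no-compound control wells.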
# Pf growth 96h: Primary qHTS for delayed death inhibitors of the malarial parasite plastid, 96 hour incubation | P. falciparum luciferase reporter growth, 96 h | Potency, µM (top dose mostly 28.7 µM), inactives show at the top dose activity change, negative = inhibition, usual class: inhibitors | 320,000 tested, 6.9% active | AID 504834, 2011
#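 Luminescence readout: decreased luciferase signal marks inhibited growth of reporter-expressing P. falciparum in infected red cells (2% hematocrit, 0.05% parasitemia final), exposed to compound two generations (96 h, 37 C, 5% CO2).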
# An asterisk follows results filed as active; ? = inconclusive; / = no result shown; [ ] = another dose, or the depositor's remark. Only some compounds are listed: those with a hit (about 11% of all), similar ones and a draw of the others. The call rests on the fitted dose curve; in most records, active means well fitted curve in the direction sought with a large enough effect; inconclusive means small, poorly fitted or top-dose-only effect, or another doubt; inactive means no such curve, though single readings can be large; an effect the other way counts as inactive or inconclusive. Unless noted, on the % scale 0 is the no-effect control and ±100 the full control effect; potency means the concentration at half of the fitted maximal effect.
SMILES,HCV inh,AmpC inh no detg,AMA1 RON2 block,Pf growth 48h,AmpC inh detg,Pf growth 96h
Cc1ccc(CCNC(=O)NCc2noc3ccc(C)cc23)cc1,/,/,/,/,2.9%,/
CCc1ccc(NC(=O)Cn2c(=O)nc(-c3ccccc3F)c3cc(Cl)ccc32)cc1,/,/,/,/,8.7%,/
CC[N+](CC)(CC)CCCCOc1ccc2c(c1)C(=O)c1cc(OCCCC[N+](CC)(CC)CC)ccc1-2,?,-6.3%,-5.1%,0.0657µM*,0.8%,?
O=c1[nH]c(=O)n(Cc2ccccc2)c2nc(-c3ccco3)cc(C(F)(F)F)c12,?,-25.0%,1.3%,?,?,5.86µM*
Cc1cccc(C(=O)NNC(=O)C(=O)NC(C)(C)C)c1,14.5%,-21.6%,16.2%,50.0%,3.2%,?
COCCCn1c(SCC(=O)NC2CCCCC2)nnc1-c1ccncc1,21.8%,-8.7%,-4.3%,8.3%,-4.8%,8.28µM*
CC1CCN(C(=O)c2ccc3c(c2)OCO3)CC1,7.5%,3.7%,1.1%,0.2%,18.5%,13.1µM*
CC(=O)N1CCCc2cc(S(=O)(=O)N3CCC(C(=O)Nc4cccc(Cl)c4C)CC3)ccc21,/,/,/,/,0.7%,/
COc1cccc(C2C(C(=O)Nc3ccccc3OC)=C(C)Nc3nc(-c4ccco4)nn32)c1 (centres undefined),/,/,/,/,12.2%,/
CCOc1ccc(NC(=O)CC2C(=O)OCCN2CC)cc1 (centres undefined),/,/,/,/,-1.6%,/
COc1cc(/C=C(/C#N)c2ccc(C)cc2)ccc1Oc1ccc([N+](=O)[O-])cn1,10µM*,-21.0%,-5.8%,?,-0.1%,4.6%
Cc1c(-c2ccccc2)c(=O)oc2c(CN3CCCC3)c(O)ccc12,/,/,/,/,-3.8%,/
COc1ccc(CNCc2ccco2)cc1OCc1ccccc1,8.4%,15.7%,-21.1%,71.7%,10.1%,68.3%
CC1(C)N=C(c2ccc(F)cc2)C(=O)N1CC(=O)Nc1ccccc1Cl,/,/,/,/,14.4%,/
O=C(CCn1nnc2ccccc21)Nc1nnc(COc2ccc(F)cc2)s1,-7.1%,-16.2%,13.9%,-3.5%,-6.9%,9.28µM*
CC(C)CCNC(=O)c1ccc(Cn2c(SCC(N)=O)nc3ccccc3c2=O)cc1,/,/,/,/,25.2%,/
Cn1cc(C(=O)CCl)c2ccccc21,7.94µM*,-10.5%,16.7%,?,-1.2%,?
O=C(CSc1nc(-c2ccccc2)nn1C(=O)c1ccccc1)Nc1cccc([N+](=O)[O-])c1,25.1µM*,-49.9%,1.0%,5.4%,-18.1%,22.4%
COc1cc2c(cc1OC)C(=O)C(CC1CCN(Cc3ccccc3)CC1)C2 (centres undefined),1.41µM*,-10.2%,-10.0%,?,-0.7%,9.53µM*
Oc1c(N=NC(=S)Nc2ccccc2F)c2ccccc2n1Cc1ccccc1F,12.6µM*,-29.3%,43.7%,?,2.9%,-45.0%
Cn1c(SCCCC(=O)c2ccc(Br)cc2)nnc1-c1ccncc1,?,53.0%,-2.9%,/,0.2%,8.28µM*
CCN1CCN(C(c2cccc(OC)c2)c2c(O)cc(C)n(Cc3ccco3)c2=O)CC1 (centres undefined),/,/,/,/,10.8%,/
Cc1ccc(S(=O)(=O)NCC(=O)OCC(=O)c2ccc(Br)s2)cc1,-4.0%,-37.4%,-11.2%,-16.5%,-9.0%,/
CCOC(=O)c1ccc(NC(=O)CCn2nnc3ccccc32)cc1,-13.0%,-29.2%,4.9%,-1.2%,-10.2%,?
O=C(OCc1cc(=O)n2c(n1)sc1ccccc12)c1cccc(O)c1,3.3%,-38.3%,-9.9%,71.9%,-1.8%,32.1%
SMILES,HCV inh,AmpC inh no detg,AMA1 RON2 block,Pf growth 48h,AmpC inh detg,Pf growth 96h
O=[N+]([O-])c1cccc(Nc2nc(Cl)nc(Cl)n2)c1,-3.0%,-27.2%,-4.3%,49.1%,-8.6%,11.7µM*
COc1ccc(/C=C2\SC(=O)N(CCNC(=O)Cc3coc4cc(C)ccc34)C2=O)cc1OC,12.6µM*,137.1%,-5.7%,?,-1.4%,7.38µM*
O=C(/C=C/NNC(=O)c1ccccc1)c1ccc(Br)cc1,2.24µM*,-38.0%,17.6%,/,?,183.4%
CCOC(=O)c1c(C)[nH]c(C)c1S(=O)(=O)N1CCC(C(=O)N2CCN(c3cccc(C)c3)C(C)C2)CC1 (centres undefined),/,/,/,/,3.2%,/
Cn1c(=O)[nH]c(=O)c2c1nc(N1CCN(Cc3ccccc3)CC1)n2CCCc1ccccc1,-22.8%,-2.2%,-0.3%,5.22µM*,6.8%,/
COC(=O)C1=C(N)OC(C)=C(C(C)=O)C12C(=O)N(C)c1ccccc12 (centres undefined),35.9%,-2.5%,-3.1%,6.0%,?,8.28µM*
CCCCCCCCCCOC(=O)Cn1c(COc2ccccc2)[n+](C)c2ccccc21,?,99.7%,-0.2%,?,0.2%,?
C=CCc1ccccc1OCC(O)CN1CCN(c2ccc(C)cc2)CC1 (centres undefined),?,19.7%,?,?,-6.9%,9.28µM*
Cc1c(CCNC(=O)c2c(F)cccc2F)sc2nc(-c3ccc(F)cc3)nn12,/,/,/,/,6.6%,/
CCCCn1c(C)cc(C)c(S(=O)(=O)c2ccccc2C)c1=O,-6.7%,-12.0%,8.4%,/,?,14.7µM*
CC1CCN(S(=O)(=O)c2ccc3c(c2)c(=O)c(C(=O)NCc2ccc(Cl)cc2)cn3C)CC1,/,/,/,/,-1.2%,/
CCC(C)(c1nnnn1-c1c(C)cccc1C)N(N=O)c1cccc(C(F)(F)F)c1 (centres undefined),0.4%,-13.8%,-0.8%,11.7µM*,-6.5%,?

# High-throughput results (PubChem BioAssay)
